About 6,500 targets were measured; listed, in parts, are those with a hit and a random draw of the rest. About 2% of all pairs of compound and target were hits. Values without a mark were called inactive.

Chain of UniProt Q16134 (Q16134 whole entry, looked up): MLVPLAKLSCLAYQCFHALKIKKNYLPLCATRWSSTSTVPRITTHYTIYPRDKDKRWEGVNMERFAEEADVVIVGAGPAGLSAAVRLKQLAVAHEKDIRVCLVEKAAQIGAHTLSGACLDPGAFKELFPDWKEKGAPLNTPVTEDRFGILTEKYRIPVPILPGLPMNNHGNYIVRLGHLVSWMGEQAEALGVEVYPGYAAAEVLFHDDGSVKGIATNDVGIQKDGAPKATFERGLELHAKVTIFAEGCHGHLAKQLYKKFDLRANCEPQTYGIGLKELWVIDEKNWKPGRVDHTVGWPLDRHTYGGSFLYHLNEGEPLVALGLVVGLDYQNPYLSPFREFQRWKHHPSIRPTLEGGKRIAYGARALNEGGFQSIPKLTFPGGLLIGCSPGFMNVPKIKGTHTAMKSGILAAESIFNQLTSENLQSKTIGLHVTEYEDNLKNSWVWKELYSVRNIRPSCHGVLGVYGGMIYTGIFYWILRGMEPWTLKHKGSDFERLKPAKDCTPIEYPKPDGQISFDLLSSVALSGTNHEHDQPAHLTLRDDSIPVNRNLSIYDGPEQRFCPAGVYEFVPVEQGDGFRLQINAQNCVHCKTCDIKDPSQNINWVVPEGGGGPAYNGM
Chain of UniProt P56192 (P56192 whole entry, looked up): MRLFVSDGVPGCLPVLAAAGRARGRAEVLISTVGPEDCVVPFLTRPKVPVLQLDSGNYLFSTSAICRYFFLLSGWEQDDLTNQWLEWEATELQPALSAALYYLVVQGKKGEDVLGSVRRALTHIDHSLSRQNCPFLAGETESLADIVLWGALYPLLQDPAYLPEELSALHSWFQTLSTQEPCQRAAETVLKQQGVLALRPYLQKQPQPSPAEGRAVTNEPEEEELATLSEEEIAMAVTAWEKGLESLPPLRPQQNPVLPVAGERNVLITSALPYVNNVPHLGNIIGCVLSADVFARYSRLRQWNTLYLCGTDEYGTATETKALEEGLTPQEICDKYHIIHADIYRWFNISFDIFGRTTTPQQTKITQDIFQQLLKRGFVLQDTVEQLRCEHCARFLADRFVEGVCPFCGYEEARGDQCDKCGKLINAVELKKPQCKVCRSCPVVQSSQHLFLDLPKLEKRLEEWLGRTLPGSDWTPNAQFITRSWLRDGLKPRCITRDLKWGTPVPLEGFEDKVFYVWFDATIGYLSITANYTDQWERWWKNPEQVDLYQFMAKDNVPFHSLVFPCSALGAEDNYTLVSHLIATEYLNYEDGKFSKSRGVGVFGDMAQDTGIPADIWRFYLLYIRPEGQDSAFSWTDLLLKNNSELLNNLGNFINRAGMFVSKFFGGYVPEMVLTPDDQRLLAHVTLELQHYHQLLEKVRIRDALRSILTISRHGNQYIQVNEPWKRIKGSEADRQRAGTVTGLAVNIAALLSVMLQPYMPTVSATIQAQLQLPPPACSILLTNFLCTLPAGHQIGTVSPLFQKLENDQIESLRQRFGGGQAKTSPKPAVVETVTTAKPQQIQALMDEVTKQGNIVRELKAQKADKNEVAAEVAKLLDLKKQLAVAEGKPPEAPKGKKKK
Chain of UniProt Q13418 (Q13418 whole entry, looked up): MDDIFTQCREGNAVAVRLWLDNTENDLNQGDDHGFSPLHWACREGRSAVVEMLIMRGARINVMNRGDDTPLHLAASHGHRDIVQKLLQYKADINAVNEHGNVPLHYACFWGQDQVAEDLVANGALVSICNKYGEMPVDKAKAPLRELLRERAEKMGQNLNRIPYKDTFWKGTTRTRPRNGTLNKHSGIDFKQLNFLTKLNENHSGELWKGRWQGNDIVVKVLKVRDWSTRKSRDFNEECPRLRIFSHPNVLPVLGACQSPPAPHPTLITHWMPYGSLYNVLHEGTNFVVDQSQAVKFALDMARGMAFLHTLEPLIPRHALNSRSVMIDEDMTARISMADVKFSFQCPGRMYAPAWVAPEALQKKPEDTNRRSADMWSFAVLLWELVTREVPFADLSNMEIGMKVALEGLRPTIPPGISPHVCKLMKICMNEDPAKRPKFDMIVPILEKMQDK
Chain of UniProt P53992 (P53992 whole entry, looked up): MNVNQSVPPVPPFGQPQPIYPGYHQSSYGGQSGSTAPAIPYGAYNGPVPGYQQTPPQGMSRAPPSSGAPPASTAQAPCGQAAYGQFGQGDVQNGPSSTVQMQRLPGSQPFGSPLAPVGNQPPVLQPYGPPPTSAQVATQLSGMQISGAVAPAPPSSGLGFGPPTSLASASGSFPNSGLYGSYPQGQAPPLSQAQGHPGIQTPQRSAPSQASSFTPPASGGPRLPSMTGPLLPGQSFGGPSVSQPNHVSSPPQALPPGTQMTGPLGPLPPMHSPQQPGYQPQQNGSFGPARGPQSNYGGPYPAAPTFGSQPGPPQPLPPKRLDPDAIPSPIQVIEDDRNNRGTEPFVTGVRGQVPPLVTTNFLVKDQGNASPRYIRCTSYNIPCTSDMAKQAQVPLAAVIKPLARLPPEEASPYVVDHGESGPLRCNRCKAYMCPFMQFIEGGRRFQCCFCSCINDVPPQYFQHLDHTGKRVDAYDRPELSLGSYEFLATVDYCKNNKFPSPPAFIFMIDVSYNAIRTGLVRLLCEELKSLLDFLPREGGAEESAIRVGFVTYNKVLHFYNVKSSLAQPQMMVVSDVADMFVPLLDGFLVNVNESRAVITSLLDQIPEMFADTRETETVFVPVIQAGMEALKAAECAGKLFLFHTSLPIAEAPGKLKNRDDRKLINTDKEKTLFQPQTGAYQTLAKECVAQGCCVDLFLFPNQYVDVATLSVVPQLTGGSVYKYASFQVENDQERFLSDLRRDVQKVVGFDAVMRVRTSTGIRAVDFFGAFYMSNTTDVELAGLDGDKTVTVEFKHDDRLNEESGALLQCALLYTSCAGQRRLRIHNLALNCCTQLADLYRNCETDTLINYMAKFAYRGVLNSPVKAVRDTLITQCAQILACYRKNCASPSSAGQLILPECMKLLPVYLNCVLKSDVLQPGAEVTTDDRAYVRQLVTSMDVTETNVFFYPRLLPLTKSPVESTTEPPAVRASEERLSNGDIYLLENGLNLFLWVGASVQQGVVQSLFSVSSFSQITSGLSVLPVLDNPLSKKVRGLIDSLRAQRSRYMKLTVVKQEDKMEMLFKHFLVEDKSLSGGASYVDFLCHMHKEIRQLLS
Chain of UniProt Q14657 (Q14657 whole entry): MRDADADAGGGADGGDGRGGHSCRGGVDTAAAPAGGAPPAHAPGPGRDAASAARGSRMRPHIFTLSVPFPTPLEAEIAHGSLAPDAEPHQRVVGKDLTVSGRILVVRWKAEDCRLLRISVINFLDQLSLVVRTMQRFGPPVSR
Chain of UniProt Q02952 (Q02952 whole entry, looked up): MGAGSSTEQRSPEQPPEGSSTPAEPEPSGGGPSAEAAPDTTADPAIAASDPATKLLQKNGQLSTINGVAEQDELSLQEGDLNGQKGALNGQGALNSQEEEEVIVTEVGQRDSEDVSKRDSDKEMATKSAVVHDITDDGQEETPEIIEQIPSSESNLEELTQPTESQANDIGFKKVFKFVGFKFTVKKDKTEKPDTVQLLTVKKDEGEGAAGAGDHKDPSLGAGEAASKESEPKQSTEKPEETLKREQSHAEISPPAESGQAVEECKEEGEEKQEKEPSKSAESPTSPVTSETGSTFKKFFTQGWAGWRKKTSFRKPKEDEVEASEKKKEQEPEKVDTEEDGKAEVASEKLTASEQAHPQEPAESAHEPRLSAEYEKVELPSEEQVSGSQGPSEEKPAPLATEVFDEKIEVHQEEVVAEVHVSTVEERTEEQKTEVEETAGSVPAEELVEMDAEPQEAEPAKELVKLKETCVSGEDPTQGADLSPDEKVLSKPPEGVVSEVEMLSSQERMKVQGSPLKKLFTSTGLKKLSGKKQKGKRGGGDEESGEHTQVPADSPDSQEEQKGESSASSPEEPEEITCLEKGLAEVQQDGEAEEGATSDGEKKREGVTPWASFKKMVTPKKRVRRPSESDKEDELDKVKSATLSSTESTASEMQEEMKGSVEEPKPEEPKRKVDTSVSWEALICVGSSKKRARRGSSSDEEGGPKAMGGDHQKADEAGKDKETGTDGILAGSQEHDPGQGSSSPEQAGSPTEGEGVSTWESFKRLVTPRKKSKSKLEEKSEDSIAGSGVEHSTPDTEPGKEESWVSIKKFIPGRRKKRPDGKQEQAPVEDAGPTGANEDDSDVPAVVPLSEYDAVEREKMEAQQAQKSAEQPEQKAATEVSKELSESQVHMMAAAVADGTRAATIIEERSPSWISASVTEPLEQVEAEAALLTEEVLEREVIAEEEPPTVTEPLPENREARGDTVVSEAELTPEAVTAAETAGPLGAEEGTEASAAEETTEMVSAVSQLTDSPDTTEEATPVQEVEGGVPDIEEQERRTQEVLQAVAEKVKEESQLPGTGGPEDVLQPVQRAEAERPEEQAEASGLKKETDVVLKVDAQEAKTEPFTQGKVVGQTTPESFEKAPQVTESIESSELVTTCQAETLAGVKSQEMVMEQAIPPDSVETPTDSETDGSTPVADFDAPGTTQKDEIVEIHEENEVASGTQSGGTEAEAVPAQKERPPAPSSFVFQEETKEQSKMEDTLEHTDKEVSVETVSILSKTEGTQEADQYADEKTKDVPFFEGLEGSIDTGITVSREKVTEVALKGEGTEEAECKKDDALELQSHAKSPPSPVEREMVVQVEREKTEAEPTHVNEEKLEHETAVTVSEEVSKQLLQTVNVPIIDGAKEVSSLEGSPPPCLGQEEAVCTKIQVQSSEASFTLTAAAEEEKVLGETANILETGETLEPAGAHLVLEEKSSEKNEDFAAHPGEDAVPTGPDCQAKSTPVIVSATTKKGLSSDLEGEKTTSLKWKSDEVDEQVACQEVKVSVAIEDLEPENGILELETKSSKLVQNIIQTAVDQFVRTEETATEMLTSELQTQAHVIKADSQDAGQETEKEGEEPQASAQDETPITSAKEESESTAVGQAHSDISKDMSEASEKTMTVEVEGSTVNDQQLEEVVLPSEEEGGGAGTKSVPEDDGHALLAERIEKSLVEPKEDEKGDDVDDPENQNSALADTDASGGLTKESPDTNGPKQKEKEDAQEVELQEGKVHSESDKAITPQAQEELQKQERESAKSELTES

Compound in this experiment: COC(=O)C#Cc1ccccc1 [methyl 3-phenylpropiolate]
As to the kind of experiment: log2 ratio of iodoacetamide-alkyne labeling of the cysteine site, DMSO over compound (competition); higher = stronger covalent engagement of the cysteine by the compound, active = 1 or more. The settings on record: 500 µM; treatment time 1 h; system: HEK293T cell lysate. In short, it runs like this: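 The log2 competition ratio per cysteine is defined as mean reporter intensity in control channels over mean reporter intensity in compound channels. Lysate from HEK293T cells (2 mg/mL) received electrophile (500 µM) or vehicle for 1 h at ambient temperature, followed by iodoacetamide alkyne for 1 h. Samples were clicked to sCIP-TMT reagents, pooled, trypsin-digested overnight at 37 °C, streptavidin-enriched, acid-eluted and run on Orbitrap Eclipse LC-MS/MS with FAIMS, with quantification in FragPipe. Three replicates with duplicate channels were used, and any cysteine quantified in only one replicate was excluded.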
With ETFDH C561 (UniProt Q16134), the “log2 ratio of iodoacetamide-alkyne labeling” value (“log2 ratio” for short) is 0.595. The result for C5orf22 C195 (UniProt Q49AR2) reads 0.458; that for BLM C685 (UniProt P54132), 0.197. Then PPA1 C274 (UniProt Q15181), with 0.425. Then UniProt P62330_C155, with 0.452.

Regarding UniProt P62753_C12, the “log2 ratio” value was 0.196. Turning to UniProt P61163_C222, the “log2 ratio” value was 0.293. Regarding ILK C346 (UniProt Q13418), the “log2 ratio” value was 1.8 (active). Take MARS C12 (UniProt P56192): the “log2 ratio” value was 0.428. With AKAP12 C1407 (UniProt Q02952), the “log2 ratio” value was 1.16 (active). The result for LAGE3 C23 (UniProt Q14657) reads 0.594; that for PPP5C C77 (UniProt P53041), 0.135; that for SPTAN1 C1622 (UniProt Q13813), -0.0196. Then SEC24C C433 (UniProt P53992), with 1.1 (active); and GFPT1 C55 (UniProt Q06210), with 0.387. Regarding PPA1 C114 (UniProt Q15181), the “log2 ratio” value was -0.223. Then UniProt P62273_C39, with 0.0855; and UniProt Q12905_C37, with 0.0335; and DDX39B C198 (UniProt Q13838), with -0.129. Take UniProt P62834_C141: the “log2 ratio” value is 0.00921. For UBE2V1 C144 (UniProt Q13404), the “log2 ratio” value was 0.136. DYNC1H1 C4510 (UniProt Q14204): the “log2 ratio” value is 0.182.

Regarding LMNB2 C212 (UniProt Q03252), the “log2 ratio” value was 0.214.

Values taken from the supplement of paper PMC11006884.
